Holding throughout (assay): NCI-60 one-dose screen, 48 h (100 = growth as untreated, 0 = no growth, -100 = all killed)
Settings in all cases: 10 µM unless noted

Experiment [1] relates to HCT-15 colon.
For experiment [2], the system named is HT29 colon.
The test system of experiment [3] is SNB-75 CNS.
The subject of experiment [4] is SNB-19 CNS.
Experiment [5] deals with U251 CNS.
The subject of experiment [6] is PC-3 prostate.
The test system of experiment [7] is SK-MEL-5 melanoma.
For experiment [8], the system named is UACC-62 melanoma.
Experiment [9] relates to LOX IMVI melanoma.
Experiment [10] has as its system SK-MEL-28 melanoma.
Experiment [11] has as its system SK-MEL-2 melanoma.
Experiment [12] concerns EKVX NSCLC.
In experiment [13] the test system is UO-31 renal.
Experiment [14] relates to TK-10 renal.
The test system of experiment [15] is ACHN renal.
Experiment [16] concerns CAKI-1 renal.
Experiment [17] relates to CCRF-CEM leukemia.
Experiment [18] has as its system MOLT-4 leukemia.
Experiment [19] has as its system SN12C renal.
Experiment [20] relates to A498 renal.

This is part of a sample that, as a whole, favours compounds with a hit. Of some 83,000 tested, about 20% had one in any assay.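 Step 1: grow cells in 96-well plates. Step 2: add test compound at a single concentration. Step 3: incubate 48 h. Step 4: record percent growth.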 A number with no mark means an inactive call. The source made the active and inactive calls. The calls were made as follows: active = growth percent below 10; inactive = the rest.

Turning to `COc1cc2oc(-c3cccc(C(=O)Nc4ccc(Br)cc4)c3)cc(=O)c2c(OC)c1OC`, the growth in experiment [1] is 40.2%; in [2], 39.5%; in experiment [3], 81.7%; in [4], 80.9%; in [5], 65.7%; in experiment [6], 53.1%. Further, the growth in experiment [7] was 56.3%; in [8], 63.7%; in [9], -20.9% (active); in [10], 35.7%; in experiment [11], 71.2%; in [12], 60%. The growth in experiment [13] was 55.7%; in [14] it was 62.5%; in [15], 72.5%; in experiment [16] it was 20.6%; in [17], 41.9%; in [18], 49.5%.
As for `CNC(=O)c1cccc(Cn2nc(C)c(NC(=O)c3ccc(COc4ccc(C(F)(F)F)cc4C)cc3)c2C)n1`, the growth is 49.4% in experiment [1]; 42% in [2]; 80.9% in experiment [3]; 47.8% in [4]; 44.7% in experiment [5]; 34.6% in experiment [6]. In addition, the growth is -6.19% (active) in [7]; 63% in [8]; 55.2% in experiment [9]; 70.5% in experiment [10]; 50.5% in experiment [11]; 37.5% in experiment [12]. In addition, the growth in experiment [13] was 50.8%; in experiment [14] it was 56.2%; in [15] it was 54.9%; in experiment [16], 46.4%; in experiment [17], 60.2%; in experiment [18] it was 29.6%.
`COc1cccc(C(=O)NNc2nc(Cl)nc(N3CCN(C(c4ccccc4)c4ccccc4)CC3)n2)c1`: the growth is 13.3% in [1]; 20.3% in experiment [2]; 89.3% in [3]; 77.4% in [4]; 100% in experiment [5]; 34.3% in experiment [6]. The growth in [7] is 91.2%; in experiment [8], 76.5%; in experiment [9] it was 2.99% (active); in experiment [10] it was 89.1%; in experiment [11] it was 79.1%; in experiment [12], 89.6%. In addition, the growth in experiment [19] was 70.9%; in experiment [13], 93.4%; in experiment [14], 97.8%; in [15], 54.6%; in experiment [16] it was 68.7%; in experiment [17] it was -5.32% (active). Moreover, in experiment [18], the growth was 4.48% (active).
For `O=C(O)c1ccc2c(c1)C(=O)N(Cc1ccccc1)C2=O`, the growth is 99.9% in experiment [1]; 99.9% in experiment [2]; 94.2% in experiment [3]; 95.1% in [4]; 92.7% in [5]; 96.2% in [6]. Further, the growth in [7] is 99.7%; in experiment [8], 97.9%; in experiment [9], 95.7%; in [10], 110%; in [11], 106%; in [12], 99.8%. In addition, the growth in experiment [19] was 98.2%; in experiment [13], 83%; in experiment [14], 91.1%; in [15], 99.9%; in [16] it was 99.3%; in experiment [17] it was 92.6%. Also, the growth in experiment [18] is 98.5%.
For `O=c1ccc(-c2nc(N3CCOCC3)c3ccccc3n2)c[nH]1`, the growth in experiment [1] is 99.1%; in experiment [2], 101%; in experiment [3], 81.1%; in experiment [4], 98.7%; in experiment [5] it was 99.1%; in [6], 93.5%. In addition, the growth is 88.3% in [7]; 55.5% in [8]; 98.3% in [9]; 97.6% in [10]; 108% in experiment [11]; 59.2% in [12]. Besides, the growth in [13] was 83.1%; in [14], 87.3%; in experiment [15] it was 93.1%; in experiment [16], 95.9%; in experiment [17], 108%; in [18] it was 110%.
On to `O=S(=O)(NCCCNc1nccc(-c2c(-c3cccc(F)c3)nc3sccn23)n1)c1cccc(F)c1`, for which the growth in experiment [1] is 22.6%; in [2], 30.6%; in experiment [3], 88.6%; in experiment [4], 76.8%; in experiment [5] it was 70%; in experiment [6], 27.1%. For the same compound, the growth was 13.5% in experiment [7]; 6.36% (active) in experiment [8]; 39% in experiment [9]; 68.3% in experiment [10]; 47.6% in [11]; 52.4% in experiment [12]. Moreover, the growth is 28.2% in experiment [13]; 72.3% in experiment [14]; 42.5% in [15]; 41.5% in experiment [16]; 24.7% in experiment [17]; 9.94% (active) in [18].
Take `Cc1cnc(C(=O)Nc2nc3ccc(S(=O)(=O)Nc4ccc(C5(C(F)(F)F)CC5)cc4)cc3[nH]2)cn1`: the growth is 20.6% in experiment [1]; 9.04% (active) in experiment [2]; -7.96% (active) in experiment [3]; 30.1% in experiment [4]; 21.8% in experiment [5]; 18% in experiment [6]. The growth in [7] is -3.91% (active); in [8], 35.3%; in [9], 35.1%; in [10] it was 54.1%; in experiment [11], 37.9%; in experiment [12], 59.1%. Besides, the growth in experiment [13] was 38.7%; in experiment [14], 32.1%; in [15], 48.2%; in [16], 22.6%; in experiment [17] it was 11.1%; in [18], 20%.
In the case of `CCCN1[C@@H]2CC[C@H]1/C(=C\c1ccc(OC)c(OC)c1)C(=O)/C2=C/c1ccc(OC)c(OC)c1`, the growth is 41.6% in experiment [1]; 30% in experiment [2]; 61.1% in experiment [3]; 56.7% in experiment [4]; 40.7% in experiment [5]; 44.3% in experiment [6]. Further, the growth in experiment [7] is 18.1%; in experiment [8] it was 32%; in [9], 32.5%; in experiment [10], 73.2%; in experiment [11] it was 53.6%; in experiment [12], 37.7%. The growth is 33.6% in experiment [13]; 67.2% in experiment [14]; 47.3% in experiment [15]; 45.9% in experiment [16]; 23.6% in [20]; 30.6% in [17]. Also, the growth in experiment [18] is 29.5%.

For the origin of these results see PubChem BioAssay (NCI).
